Screening results: PubChem, National Center for Advancing Translational Sciences (NCATS)
Most compounds without a hit are left out; they make up all but 3.3% or so of the library.
HCV inhibitor – HCV inhibition; Potency, µM (highest dose often 41.8 µM), inactives show at the highest dose activity change, negative = inhibition, most hits filed as inhibitors; 340,000 compounds, 3.4% hits; Huh7.5.1 HCVcc-Cre infection, luciferase reporter, 44 h; active means well fitted inhibition curve with a large enough effect; inconclusive means small, poorly fitted or top-dose-only effect, or another doubt; inactive means no such curve, though single readings can be large or run the other way
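Cells seeded at 1,000/well and cultured 4 h, then compounds added followed by HCVcc-Cre virus (~0.5 moi). After 44 h further culture, luciferase substrate was added, plates held 15 min at room temperature, and luminescence read for 15 sec.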
VACV Venus inh – inhibitors of vaccinia virus (Venus reporter) | Potency, µM (doses to about 36.5 µM), for inactives: at the highest dose activity change, negative = inhibition, actives largely listed as inhibitors | Vaccinia virus Venus reporter expression, fluorescence | 330,000 compounds, 0.46% hits; calls by dose curve; tested in A549 cells; further: nearly all actives have a fitted effect of over 30% in size
VACV mCherry inh – inhibitors of vaccinia virus infection (mCherry reporter signal). Vaccinia virus mCherry reporter infection, fluorescence. Potency, µM (doses to about 36.5 µM), inactives show at the top dose activity change, negative = inhibition, usual class: inhibitors. 310,000 compounds, 0.63% hits; calls by dose curve; tested in A549 cells; further: nearly all actives have a fitted effect of over 35% in size
Numbers without * were called inactive; i = inactive; u = inconclusive; x = no result given; [ ] = another dose, or the depositor's remark. On the % scale 0 is the no-effect control and ±100 the full control effect; potency means the concentration at half of the fitted maximal effect.

SMILES	HCV inhibitor	VACV Venus inh	VACV mCherry inh
CCOC(=O)c1ccc2c(c1)N(CC(=O)N(C)c1ccccc1)C(=O)c1ccccc1S2	x	-14%	-20%
Nc1ccccc1SCC(O)Cn1ccc2ccccc21 (stereo not drawn)	-14%	-21%	i
CC1(C)CC(=O)C2=C(C1)NC1=C(C(=O)c3ccccc31)C2c1ccc(O)cc1 (stereo not drawn)	-20%	11µM*	u
O=Nc1c(O)[nH]c2ccc(Cl)c(Cl)c12	-10%	u	14µM*
COc1ccc(C(=O)CCN2CCCCCC2)cc1	-18%	x	x
Cc1ccccc1-n1c(=O)c2c3c(sc2n2cnnc12)CCCC3	x	5%	-10%
O=C(NCCc1csc(-c2cccc(F)c2)n1)c1ccco1	10µM*	-5%	-10%
COc1ccc(NC(=O)C(Cl)=C(Cl)Cl)cn1	10µM*	-3%	-15%
CN(C)S(=O)(=O)c1cccc(C(=O)Nc2cc3c(cc2C(=O)O)OCCCO3)c1	5%	x	x
CC(=O)Nc1ccc(-c2nnc3n(CC(C)C)c(=O)c4ccccc4n23)cc1	x	-5%	-18%
COc1cccc(CN2CCC(N(CCc3ccccc3)Cc3ccccc3)CC2)c1OC	11µM*	u	u
COc1ccc(C(C)=O)cc1Cn1c(C)c(C(=O)NCc2ccc3c(c2)OCO3)sc1=O	x	2%	1%
O=[N+]([O-])c1cccc(-c2ccc(/C=N/NC(=S)Nc3cccc(F)c3)o2)c1	u	-16%	-6%
COc1cccc(NC(=O)CN(C)C(=O)C23CC4CC(CC(Cl)(C4)C2)C3)c1	-14%	x	x
COc1ccc(NS(=O)(=O)c2cc(NC(=O)c3nc4nc(C)cc(C)n4n3)ccc2C)cc1	1%	-15%	-1%
Cc1ccc(NC(=O)COC(=O)C2=COCCO2)c([N+](=O)[O-])c1	-5%	-20%	i
N#C/C(=C\c1cc(Cl)cc(Cl)c1)c1cccnc1	x	-5%[60.7 µM]	-6%
COc1ccc(-c2cc3ccccc3oc2=O)cc1NC(=O)c1ccc(Br)o1	16%	-14%	-16%
COc1ccc(-c2nc(-c3ccccn3)ncc2S(C)(=O)=O)cc1	-9%	-4%	-2%
COc1ccc(CCN(C)c2ccc(S(=O)(=O)N3CCCC3)cc2[N+](=O)[O-])cc1OC	u	-23%	-1%
CC(=O)c1c(C)[nH]c(C(=O)OCc2cccc(Cl)c2)c1C	11µM*	-26%	u
NC(Cc1ccc(C(F)(F)F)cc1)c1csc(NC(=O)NCCc2ccccc2)n1 (stereo not drawn)	x	11µM*	u
COc1nc(-c2ccccc2)cc(-c2ccc(OC)c(OC)c2)n1	1.8µM*	x	x
COC(=O)c1cc(CNC(=O)c2cccc(F)c2)cc(NC(=O)c2ccccc2OC)c1	x	-1%	-5%
CC(C)Cn1c(N)c(C(=O)CSc2ccc3c(c2)OCCO3)c(=O)n(C)c1=O	2µM*	x	x
SMILES	HCV inhibitor	VACV Venus inh	VACV mCherry inh
O=C(c1ccco1)N1CCN(C(=O)c2ccc(-c3ccccc3Cl)o2)CC1	22µM*	x	x
CCn1c(C)cc2c(c1=O)C(c1ccccc1)C(C(=O)OC)=C(N)O2 (stereo not drawn)	-18%	x	x
CC12CCC(=O)N1C(C(=O)Nc1ccccc1N1CCOCC1)CS2 (stereo not drawn)	-5%	-3%	-14%
CC1CCc2[nH]c3ccc(C(=O)O)cc3c2C1 (stereo not drawn)	9%	x	x
CCOCCCNC(=S)Nc1cc(OCC)c(NC(=O)c2ccco2)cc1OCC	-17%	-15%	-3%
Cc1cccc(N2CCN(C(=O)c3ccc4c(c3)OCCO4)CC2C)c1 (stereo not drawn)	16%	-5%	i
COc1ccc(CC(=O)Nc2ccc3c(c2)OC2(CCCC2)O3)c(OC)c1	x	-22%	u
Cc1c(C)n(CCN(C)C)c2ncnc(NCc3ccccc3)c12	-29%	-13%	-21%
O=[N+]([O-])c1oc2ccc3ccccc3c2c1CCO	u	10µM*	u
CN1CCN(CCNC(=O)c2cnn(-c3cccc(Cl)c3)c2C2CCN(C(=O)OC(C)(C)C)CC2)CC1	x	-19%	-23%
COc1ccc(OCC(=O)NNC(=O)C(=O)Nc2ccccc2)cc1	-17%	x	x
CC1=NNC(=O)/C1=C\c1cn(-c2ccccc2)nc1-c1ccc(F)cc1	4.5µM*	10µM*	10µM*
COc1ccccc1C1CC(c2ccc(Br)cc2)=NN1C(=O)c1cccnc1 (stereo not drawn)	u	u	-22%
COc1ccc(N(CC(=O)Nc2ccc(OC)cc2OC)S(=O)(=O)c2ccccc2)cc1	u	u	-29%
O=C(NCc1ccccc1)c1onc(CSc2ccccc2)c1C(=O)NCC1CC1	10µM*	u	-25%
O=C(COC(=O)c1ccc(O)cc1O)N=c1sccn1Cc1ccccc1Cl	7.9µM*	-23%	u
CCOC1=C2[C@@H](CN(S(=O)(=O)c3ccc(C)cc3)[C@H]2c2cccc3ccccc23)[C@H]2C(=O)N(CC)C(=O)[C@H]2C1	x	-4%	i
COc1ccc(C)cc1NC(C)C(=O)c1c[nH]c2ccccc12 (stereo not drawn)	x	-20%	-16%
O=C(Nc1ccc(Oc2ccccc2)cc1)C1CCN(c2c3c(nc4ncnn24)CCC3)CC1	25µM*	x	x
CCn1c(NC(=O)c2ccccc2)nc2ccccc21	7%	-12%	-6%
Cc1nnc(NC(=O)CSc2nccn2-c2cccc(Cl)c2)s1	x	-1%	i
CC(=O)NC(Cc1ccc(I)cc1)C(=O)NCC(N)C(=O)c1ccccc1 (stereo not drawn)	x	-19%	-3%
COc1ccccc1CNS(=O)(=O)c1ccc2c(c1)N(C(C)=O)CC(C)S2 (stereo not drawn)	-15%	-12%	-20%
COc1ccc(-c2cc3cc(OC)c(OC)cc3cn2)cc1	u	u	-4%
O=C(NCC(c1ccco1)N1CCCC1)c1cccc(S(=O)(=O)N2CCCCC2)c1 (stereo not drawn)	x	-24%	u
SMILES	HCV inhibitor	VACV Venus inh	VACV mCherry inh
CC(=O)Nc1ccc(-c2nnc(SCc3ccccc3)n2C)cc1	x	-7%	-15%
Cc1cccc[n+]1CCCCCCCCCC[n+]1ccccc1C	u	-3%	i
Cc1ccc(-n2nc3c(N4CCC(C(=O)NCc5ccccc5Cl)CC4)nnc(C)c3c2C)cc1	x	10µM*	u
CC(=O)Nc1ccc(C2=NNC(=Nc3ccc(S(=O)(=O)N4CCOCC4)cc3)SC2)cc1	u	-3%	-15%
CN(CC(=O)Nc1ccc(Cl)cc1)C(=O)c1sccc1-c1ccccc1	13µM*	x	x
COc1ccccc1OCC(=O)N(Cc1nc(-c2ccccc2)no1)C1CCCCC1	11µM*	u	x
Cc1ccc(S(=O)(=O)c2cnc(-c3ccccc3)[nH]c2=O)cc1	x	-11%	i
Cc1ccc(C)c(CN2C(=O)c3ccccc3S(=O)c3ccc(C(=O)NCc4ccccc4Cl)cc32)c1 (stereo not drawn)	x	-14%	-12%
CCOCCCNCc1ccc(OC)cc1	17%	-16%	-15%
COc1ccc(CCN2CCCC(CN(C)Cc3cc(OC)c(OC)c(OC)c3)C2)cc1 (stereo not drawn)	u	-13%	-17%
